In PubChem BioAssay (EPA / NIEHS) one finds outcome and AC50 data, which are given here for 15 molecules.

Results filed as inconclusive are left out. Activity calls are given as the source filed them. Rule for the calls, unless noted: active = hit-call score of the fitted dose curve at least 0.9, where 1 is the maximum; inactive = score below 0.9.

A word on the AC50: it is the concentration at which the activity in the assay is half-maximal.

Test [1] deals with Retinoic acid receptor RXR-alpha (Homo sapiens) (UniProt P19793). The test can be described thus: OT_NURR1_NURR1RXRa_1440: Odyssey Thera (OT) 24-hour HEK293T Protein Complementation Assay for Nurr1/retinoid X receptor (RXR) (AID 2283386; active = hit-call score of the fitted dose curve at least 0.9, where 1 is the maximum). Put shortly: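 Gain in fluorescence, fitted relative to DMSO, reflects Nurr1–RXRα association in HEK293T cells after 24 h dosing. Bait and prey are each linked to a reporter-protein fragment that reassembles on interaction.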

Read-out in test [2]: Fatty acid synthase (Homo sapiens) (UniProt P49327)
The test can be described thus: LTEA_HepaRG_FASN: Life Technologies and Expression Analysis (LTEA) Assay for Fatty Acid Synthase (FASN) using HepaRG (AID 2283448).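 For AC50: differentiated human HepaRG liver cells in serum-free induction medium.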 Particulars: mRNA level, 48 h; actives raise or lower the signal. The procedure, abridged:
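FASN transcript measured by TaqMan qRT-PCR, normalised to three housekeeping genes, after 48 h chemical exposure of HepaRG cells. Eight-point half-log series from 100 uM in 0.5% DMSO, duplicates; gain or loss fitted against vehicle.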

Read-out in test [3]: Cyclin D2 (CCND2), CCND2 (gene 894)
The test can be described thus: LTEA_HepaRG_CCND2: Life Technologies and Expression Analysis (LTEA) Assay for Cyclin D2 (CCND2) using HepaRG (AID 2283449).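 Note: CCND2 transcript measured by TaqMan qRT-PCR and normalised to three housekeeping genes.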 Particulars: mRNA level, 48 h; actives raise or lower the signal. The procedure, abridged:
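HepaRG, 48 h dosing, 8-pt half-log curve from 100 uM, 0.5% DMSO; duplicate wells. Readout: CCND2 transcript by microfluidic qRT-PCR, housekeeping-normalised; bidirectional fit vs DMSO baseline.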

Read-out in test [4]: Cyclin Dependent Kinase Inhibitor 1A (CDKN1A), CDKN1A (gene 1026)
The experiment in a line: LTEA_HepaRG_CDKN1A: Life Technologies and Expression Analysis (LTEA) Assay for Cyclin Dependent Kinase Inhibitor 1A (CDKN1A) using HepaRG (AID 2283450). The conditions noted are these: mRNA level, 48 h; actives raise or lower the signal. The procedure, abridged:
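Gain or loss of CDKN1A transcript is scored by bidirectional fitting against 0.5% DMSO vehicle. Human HepaRG cultures receive chemicals for 48 h across an 8-point series peaking at 100 uM; expression comes from qRT-PCR.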

Read-out in test [5]: Cyclin D1 (CCND1), CCND1 (gene 595)
The experiment in a line: LTEA_HepaRG_CCND1: Life Technologies and Expression Analysis (LTEA) Assay for Cyclin D1 (CCND1) using HepaRG (AID 2283451).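 For AC50: differentiated human HepaRG liver cells in serum-free induction medium; TaqMan qRT-PCR transcript level normalised to ACTB GAPDH and POLR2A housekeeping genes.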 Particulars: mRNA level, 48 h; actives raise or lower the signal. Put shortly: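 Expression change is measured by qRT-PCR in HepaRG cells after 48 h treatment across eight concentrations topping at 100 uM, with duplicate wells and DMSO (0.5%) serving as baseline for bidirectional fitting.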

Read-out in test [6]: catalase (CAT), CAT (gene 847)
The test can be described thus: LTEA_HepaRG_CAT: Life Technologies and Expression Analysis (LTEA) Assay for catalase (CAT) using HepaRG (AID 2283452).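 For AC50: TaqMan qRT-PCR signal normalized to ACTB GAPDH and POLR2A housekeeping genes.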 The conditions noted are these: mRNA level, 48 h; actives raise or lower the signal. The procedure, abridged: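 HepaRG cells in serum-free induction medium, 0.5% DMSO vehicle, exposed 48 h in duplicate over 8 half-log concentrations from 100 uM. CAT mRNA measured by qRT-PCR, normalized to ACTB, GAPDH, POLR2A; bidirectional fit versus DMSO.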

Read-out in test [7]: flavin-containing dimethylaniline monooxygenases 3 (FMO3), FMO3 (gene 2328)
The test can be described thus: LTEA_HepaRG_FMO3: Life Technologies and Expression Analysis (LTEA) Assay for flavin-containing dimethylaniline monooxygenases 3 (FMO3) using HepaRG (AID 2283453).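 For AC50: differentiated human HepaRG liver cells in serum-free induction medium; FMO3 transcript by TaqMan qRT-PCR normalized to ACTB GAPDH and POLR2A.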 Particulars: mRNA level, 48 h; actives raise or lower the signal. The procedure, abridged:
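FMO3 transcript quantified by TaqMan qRT-PCR against three housekeeping genes after 48 h chemical exposure of HepaRG cells. Eight-point half-log series, top 100 uM, 0.5% DMSO vehicle; phenobarbital 1mM induction control; up- or down-regulation fitted.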

The target of test [8] is Peroxisome proliferator-activated receptor gamma (Homo sapiens) (UniProt P37231). The test can be described thus: OT_PPARg_PPARgSRC1_0480: Odyssey Thera (OT) 8-hour Protein-Complementation Assay for Peroxisome Proliferator-activated Receptor Gamma / SRC-1 Co-activator (AID 2283387; active = hit-call score of the fitted dose curve at least 0.9, where 1 is the maximum;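 note: nuclear to cytoplasmic split Venus YFP fluorescence ratio reporting PPARg SRC-1 interaction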). Put shortly:
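Protein-fragment complementation of split Venus YFP reports PPARg/SRC-1 interaction in HEK293T (transfected 48 h before treatment), exposed 8 h. Readout: N/C fluorescence ratio at 488 nm from imaging, Draq5 for segmentation, positive fit relative to DMSO.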

For test [9], the target named is Retinoic acid receptor RXR-alpha (Homo sapiens) (UniProt P19793). The experiment in a line: OT_NURR1_NURR1RXRa_0480: Odyssey Thera (OT) 8-hour HEK293T Protein Complementation Assay for Nurr1/retinoid X receptor (RXR) (AID 2283385; active = hit-call score of the fitted dose curve at least 0.9, where 1 is the maximum). The procedure, abridged: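 Interaction of Nurr1 with RXRα read as reconstituted reporter fluorescence in a HEK293T fragment-complementation system, 8 h post-treatment; increase over DMSO baseline analysed.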

Test [10] is described as follows: CEETOX_H295R_OHPREG: CeeTox H295R High-throughput Steroidogenesis Assay for OH-Pregnenolone (OHPREG) (AID 2283434). The conditions noted are these: actives raise or lower the signal. Put shortly: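 H295R, 10 uM forskolin pre-stim 48 h; test chemical 48 h, 0.1% DMSO final. MTBE extraction, reverse-phase C18 HPLC-ESI+ MS/MS of medium. Gain/loss vs DMSO; viability by MTT in same wells.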

A short description of test [11]: CEETOX_H295R_ANDR: CeeTox H295R High-throughput Steroidogenesis Assay for Androstenedione (ANDR) (AID 2283436). The conditions noted are these: actives raise or lower the signal. Put shortly: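 48 h chemical exposure, H295R cells, DMEM/F12 + ITS+ and Nu-Serum. Medium androstenedione: MTBE extraction, C18 reverse-phase HPLC, ESI+ MS/MS. Fit bidirectional vs DMSO; MTT viability in same wells.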

Test [12] is described as follows: CEETOX_H295R_PROG: CeeTox H295R High-throughput Steroidogenesis Assay for Progesterone (PROG) (AID 2283442). Particulars: actives raise or lower the signal. The procedure, abridged:
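Measured analyte is progesterone secreted by H295R cells at 48 h of chemical treatment, following 10 uM forskolin priming. Quantitation used HPLC-MS/MS against a 7-point standard curve; cytotoxicity was checked by MTT absorbance.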

Test [13] in a line: CEETOX_H295R_11DCORT: CeeTox H295R High-throughput Steroidogenesis Assay for 11-Deoxycortisol (11DCORT) (AID 2283432).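 For AC50: 11-deoxycortisol secreted into the medium measured by LC-MS/MS.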 The conditions noted are these: actives raise or lower the signal. The procedure, abridged: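 Human adrenal H295R cells were prestimulated with 10 uM forskolin for 48 h, then exposed to test chemical (0.1% DMSO final) for 48 h. Medium 11-deoxycortisol was quantified by MTBE extraction and HPLC-MS/MS; bidirectional fitting relative to DMSO.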

A short description of test [14]: CEETOX_H295R_CORTIC: CeeTox H295R High-throughput Steroidogenesis Assay for Corticosterone (CORTIC) (AID 2283437).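 Note: corticosterone secreted into medium quantified by mass spectrometry.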 Particulars: actives raise or lower the signal. The procedure, abridged:
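48 h forskolin (10 uM) prestim, then 48 h chemical exposure, final DMSO 0.1%. Readout: corticosterone in medium by LC-MS/MS after MTBE extraction. Gain/loss fit vs DMSO; MTT viability in same wells.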

A short description of test [15]: CEETOX_H295R_CORTISOL: CeeTox H295R High-throughput Steroidogenesis Assay for Cortisol (AID 2283438).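 Note: cortisol secreted into medium quantified by LC-MS/MS.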 Particulars: actives raise or lower the signal. Put shortly:
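Cortisol measured by HPLC-MS/MS after MTBE extraction of medium from H295R cells exposed 48 h to chemical (0.1% DMSO), following 48 h prestimulation with 10 uM forskolin. Viability assessed by MTT in the same wells.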

A short description of test [16]: CEETOX_H295R_DOC: CeeTox H295R High-throughput Steroidogenesis Assay for DOC (AID 2283439). Particulars: actives raise or lower the signal. The procedure, abridged: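 11-Deoxycorticosterone quantified in medium by MTBE extraction and HPLC-MS/MS after 48 h chemical exposure (0.1% DMSO) of forskolin-primed (10 uM, 48 h) H295R cells. Same-well MTT viability; data fitted bidirectionally against DMSO.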

Read-out in test [17]: Tumor necrosis factor receptor superfamily member 6 (Homo sapiens) (UniProt P25445)
The test can be described thus: LTEA_HepaRG_FAS: Life Technologies and Expression Analysis (LTEA) Assay for Fas cell surface death receptor (FAS) using HepaRG (AID 2283447). Particulars: mRNA level, 48 h; actives raise or lower the signal. The procedure, abridged: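 Differentiated HepaRG cells in serum-free induction medium were exposed 48 h to 8 half-log concentrations up to 100 uM in 0.5% DMSO, in duplicate. FAS mRNA was measured by qRT-PCR normalised to ACTB, GAPDH and POLR2A; bidirectional fit versus DMSO.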

In test [18] the target is Peroxisome proliferator-activated receptor gamma (Homo sapiens) (UniProt P37231). The test can be described thus: OT_PPARg_PPARgSRC1_1440: Odyssey Thera (OT) 24-hour Protein-Complementation Assay for Peroxisome Proliferator-activated Receptor Gamma/ SRC-1 Co-activator (AID 2283388; active = hit-call score of the fitted dose curve at least 0.9, where 1 is the maximum;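 note: nuclear to cytoplasmic ratio of reconstituted Venus YFP fluorescence in fixed imaged cells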). Put shortly: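 Cells carrying the PPARg/SRC-1 fragment-complementation reporter receive compound for 24 hours, are fixed and counterstained with Draq5, then imaged. Increased nuclear relative to cytoplasmic YFP fluorescence above DMSO baseline indicates binding activity.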
Peroxisome proliferator-activated receptor gamma (Homo sapiens), sequence (P37231 whole entry, looked up, the tested form may be a part): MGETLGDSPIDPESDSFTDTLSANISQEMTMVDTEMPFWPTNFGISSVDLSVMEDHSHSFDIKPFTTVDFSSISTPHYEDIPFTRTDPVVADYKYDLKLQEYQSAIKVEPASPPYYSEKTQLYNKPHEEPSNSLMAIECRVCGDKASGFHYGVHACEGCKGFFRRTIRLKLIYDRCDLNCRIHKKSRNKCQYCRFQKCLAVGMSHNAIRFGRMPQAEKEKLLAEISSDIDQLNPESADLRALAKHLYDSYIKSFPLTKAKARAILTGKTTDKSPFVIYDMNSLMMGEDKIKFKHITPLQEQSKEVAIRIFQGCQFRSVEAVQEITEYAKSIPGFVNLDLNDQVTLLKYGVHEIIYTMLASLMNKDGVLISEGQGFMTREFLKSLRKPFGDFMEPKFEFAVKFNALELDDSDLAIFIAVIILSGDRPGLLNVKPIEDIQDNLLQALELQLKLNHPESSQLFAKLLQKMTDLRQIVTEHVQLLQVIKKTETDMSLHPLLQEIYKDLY

Fatty acid synthase (Homo sapiens), sequence (P49327 whole entry, looked up): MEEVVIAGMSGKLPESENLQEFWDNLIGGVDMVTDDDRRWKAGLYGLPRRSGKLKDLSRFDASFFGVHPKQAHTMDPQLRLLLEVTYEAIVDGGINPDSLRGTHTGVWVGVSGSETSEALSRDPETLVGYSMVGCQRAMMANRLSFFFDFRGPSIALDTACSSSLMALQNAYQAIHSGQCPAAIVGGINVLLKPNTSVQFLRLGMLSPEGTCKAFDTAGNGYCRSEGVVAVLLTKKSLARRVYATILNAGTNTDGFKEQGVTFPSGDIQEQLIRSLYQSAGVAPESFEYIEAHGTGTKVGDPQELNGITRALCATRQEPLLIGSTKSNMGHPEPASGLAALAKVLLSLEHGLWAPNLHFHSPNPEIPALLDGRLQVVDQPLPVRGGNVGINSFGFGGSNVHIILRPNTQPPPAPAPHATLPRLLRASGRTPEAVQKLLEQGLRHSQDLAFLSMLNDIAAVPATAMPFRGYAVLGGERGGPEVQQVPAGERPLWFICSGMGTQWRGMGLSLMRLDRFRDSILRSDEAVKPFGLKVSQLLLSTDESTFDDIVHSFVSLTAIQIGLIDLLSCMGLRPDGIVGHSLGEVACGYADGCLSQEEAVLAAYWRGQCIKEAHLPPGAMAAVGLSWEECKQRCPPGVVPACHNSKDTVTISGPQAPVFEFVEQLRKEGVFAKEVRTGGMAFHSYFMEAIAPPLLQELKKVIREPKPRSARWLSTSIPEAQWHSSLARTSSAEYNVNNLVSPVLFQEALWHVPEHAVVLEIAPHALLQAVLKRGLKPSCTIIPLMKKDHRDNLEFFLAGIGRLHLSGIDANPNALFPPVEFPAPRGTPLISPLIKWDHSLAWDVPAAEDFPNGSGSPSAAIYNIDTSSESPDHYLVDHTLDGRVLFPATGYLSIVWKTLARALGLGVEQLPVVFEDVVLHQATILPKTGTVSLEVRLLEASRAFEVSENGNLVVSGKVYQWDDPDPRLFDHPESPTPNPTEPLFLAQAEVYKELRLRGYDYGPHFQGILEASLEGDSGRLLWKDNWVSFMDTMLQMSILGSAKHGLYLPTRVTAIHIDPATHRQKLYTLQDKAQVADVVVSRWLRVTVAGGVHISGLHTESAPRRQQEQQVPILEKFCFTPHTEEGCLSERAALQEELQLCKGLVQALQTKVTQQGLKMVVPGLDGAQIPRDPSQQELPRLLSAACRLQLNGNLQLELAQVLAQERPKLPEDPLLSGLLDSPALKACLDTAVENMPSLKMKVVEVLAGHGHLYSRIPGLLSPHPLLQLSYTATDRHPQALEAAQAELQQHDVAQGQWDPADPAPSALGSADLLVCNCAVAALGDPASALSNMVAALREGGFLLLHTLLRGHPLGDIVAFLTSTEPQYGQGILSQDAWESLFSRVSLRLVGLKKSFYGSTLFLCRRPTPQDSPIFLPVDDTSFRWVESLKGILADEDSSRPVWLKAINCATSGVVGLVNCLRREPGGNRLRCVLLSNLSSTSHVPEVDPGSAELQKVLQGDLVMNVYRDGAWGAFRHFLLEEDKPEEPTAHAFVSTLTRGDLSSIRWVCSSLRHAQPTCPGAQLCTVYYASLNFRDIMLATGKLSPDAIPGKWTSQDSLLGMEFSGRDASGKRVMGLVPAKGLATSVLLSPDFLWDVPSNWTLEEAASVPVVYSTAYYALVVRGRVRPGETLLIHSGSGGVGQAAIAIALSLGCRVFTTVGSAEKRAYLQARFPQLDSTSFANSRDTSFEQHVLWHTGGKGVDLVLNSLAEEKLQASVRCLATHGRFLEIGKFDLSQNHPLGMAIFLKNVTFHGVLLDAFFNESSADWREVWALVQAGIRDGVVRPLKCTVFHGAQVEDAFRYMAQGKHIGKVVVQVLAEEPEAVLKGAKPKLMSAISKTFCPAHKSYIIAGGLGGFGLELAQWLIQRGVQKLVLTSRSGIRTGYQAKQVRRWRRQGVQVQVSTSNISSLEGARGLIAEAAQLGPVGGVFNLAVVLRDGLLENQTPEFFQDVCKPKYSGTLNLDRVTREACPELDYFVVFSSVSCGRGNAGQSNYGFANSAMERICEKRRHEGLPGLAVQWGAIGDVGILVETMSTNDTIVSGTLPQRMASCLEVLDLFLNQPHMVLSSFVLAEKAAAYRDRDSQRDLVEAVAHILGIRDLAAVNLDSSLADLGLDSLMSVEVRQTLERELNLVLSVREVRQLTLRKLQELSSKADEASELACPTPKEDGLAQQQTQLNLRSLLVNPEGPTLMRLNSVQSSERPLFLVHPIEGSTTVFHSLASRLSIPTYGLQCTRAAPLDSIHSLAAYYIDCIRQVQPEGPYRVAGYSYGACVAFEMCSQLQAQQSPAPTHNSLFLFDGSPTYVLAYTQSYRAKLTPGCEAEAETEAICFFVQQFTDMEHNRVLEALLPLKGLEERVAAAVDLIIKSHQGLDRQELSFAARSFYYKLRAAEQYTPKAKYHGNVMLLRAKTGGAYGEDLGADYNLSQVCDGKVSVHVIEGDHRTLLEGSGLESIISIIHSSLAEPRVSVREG
Retinoic acid receptor RXR-alpha (Homo sapiens), sequence (P19793 whole entry, looked up, the tested form may be a part): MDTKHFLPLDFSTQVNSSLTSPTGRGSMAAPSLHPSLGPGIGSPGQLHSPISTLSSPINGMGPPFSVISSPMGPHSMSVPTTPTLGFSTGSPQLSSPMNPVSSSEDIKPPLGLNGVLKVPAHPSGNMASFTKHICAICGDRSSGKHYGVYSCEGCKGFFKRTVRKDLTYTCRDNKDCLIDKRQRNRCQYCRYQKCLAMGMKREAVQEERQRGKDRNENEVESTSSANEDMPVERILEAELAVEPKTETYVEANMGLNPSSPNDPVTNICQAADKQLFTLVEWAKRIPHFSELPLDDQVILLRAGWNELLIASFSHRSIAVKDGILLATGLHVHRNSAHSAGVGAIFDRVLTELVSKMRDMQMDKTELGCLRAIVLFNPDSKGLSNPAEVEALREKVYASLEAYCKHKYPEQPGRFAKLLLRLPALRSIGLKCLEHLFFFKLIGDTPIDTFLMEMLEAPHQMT

On to `CN(C)c1ccccc1`, for which the call in test [1], in test [2], in test [3], in test [4], in test [5] and in test [6] was inactive. Further, in [7], the molecule was classed as inactive.

As for `O=[N+]([O-])C(Br)(CO)CO`, the result in [1], in test [8], in test [2], in test [3], in test [4] and in [5] was inactive. Moreover, the molecule was classed as inactive in test [6] and in test [7].

For the molecule `CCC[CH2][Sn]([Cl])([CH2]CCC)[CH2]CCC`, the call in test [9] and in test [1] was inactive. For the same molecule, the AC50 in test [2] was 2.86 µM (active); in test [4], 88.1 µM (active); in [5] it was 81.2 µM (active); in [7], 2.31 µM (active).

In the case of `CC(C)N(Cc1ccccc1)C(=O)C(C)(C)C`, the result in test [9], in [8], in test [10], in [11], in test [12] and in test [2] was inactive. For the same molecule, the call in test [3], in [4], in test [5], in test [6] and in [7] was inactive.

Regarding `CCCSC(=O)N(CCC)CCC`, the molecule was called inactive in test [9], in test [2], in [3], in test [4], in test [5] and in test [7].

Consider `O=C(N[C@H](c1ccccc1)[C@@H]1CN2CCC1CC2)c1c(Cl)ccc(C(F)(F)F)c1Cl`, for which the molecule was called inactive in [8], in [3] and in [4]. In addition, the AC50 was 76.8 µM (active) in test [2], 74.2 µM (active) in test [5], 68.5 µM (active) in test [6] and 65.9 µM (active) in test [7].

In the case of `N#CC(Br)Br`, the molecule was classed as inactive in test [8], in test [2], in test [3], in [4], in test [5] and in test [7].

As to `COP(=S)(OC)SCN1C(=O)c2ccccc2C1=O`, the result in [9], in test [8], in test [13], in [10], in test [14] and in [15] was inactive. For the same molecule, the molecule was called inactive in test [16], in test [12], in [2], in test [3], in test [4] and in test [5]. In addition, the outcome in [6] and in [7] was inactive.

Take `CS(=O)(=O)NC(=O)c1cc(Oc2ccc(C(F)(F)F)cc2Cl)ccc1[N+](=O)[O-]`: the molecule was classed as inactive in [1], in test [8], in test [17], in [2], in test [3] and in [4]. Besides, the molecule was classed as inactive in test [5] and in [7].

On to `CCOC(=O)[C@]1(c2ccccc2)Oc2ccccc2[C@@H]1N`, for which the outcome in test [8], in test [18], in test [12] and in test [3] was inactive. Further, the AC50 was 2.19 µM (active) in test [13]; 1.4 µM (active) in [10]; 0.33 µM (active) in [14]; 2.9 µM (active) in test [15]; 2.52 µM (active) in [16]; 41.6 µM (active) in test [2]. The AC50 in test [4] is 78.3 µM (active); in [5], 77.5 µM (active); in test [6], 88.2 µM (active); in test [7], 78.6 µM (active).

Turning to `Nc1cc(Cl)cc(C(=O)O)c1Cl`, the molecule was called inactive in test [8], in [17], in test [2], in test [3], in [4] and in [5]. The outcome in test [7] was inactive.

With `[Cl-].[Cl-].[Hg+2]`, the AC50 in test [1] is 11.4 µM (active). The molecule was classed as inactive in [8], in test [2], in [3], in [4], in test [5] and in test [7].

Consider `Cc1ccc([N+](=O)[O-])cc1`, for which the molecule was called inactive in test [1], in [8], in test [18], in [2], in test [3] and in test [4]. Further, the molecule was called inactive in [5] and in test [7].

For `[O-][Cl+]O`, the result in [8], in test [2], in test [4], in test [5] and in test [7] was inactive.

Take `Clc1ccccc1Cl`: the outcome in [1], in test [8], in test [18], in test [17], in test [2] and in [3] was inactive. In addition, the call in test [4], in test [5], in test [6] and in [7] was inactive.
